Rows were chosen to be rich in hits. Some 3.9% of all compounds tested hit in one or more screens of this group.
SARS 3CLpro inh = SARS-CoV 3CLpro protease inhibition. recombinant SARS-CoV 3CLpro, quenched FRET peptide cleavage. inhibition, % at 6 µM. P0C6X7. AID 1706. 290,000 compounds, 0.14% hits; in the data active = inhibition above about 12%
DUSP3 inh = inhibitors of human VHR1 phosphatase (DUSP3); P51452; AID 1654; 290,000 compounds, 0.52% hits; recombinant VHR phosphatase, pNPP absorbance; inhibition, % at 13.3 µM; in the data active = inhibition above about 50%
Target sequence (P51452 whole entry, looked up): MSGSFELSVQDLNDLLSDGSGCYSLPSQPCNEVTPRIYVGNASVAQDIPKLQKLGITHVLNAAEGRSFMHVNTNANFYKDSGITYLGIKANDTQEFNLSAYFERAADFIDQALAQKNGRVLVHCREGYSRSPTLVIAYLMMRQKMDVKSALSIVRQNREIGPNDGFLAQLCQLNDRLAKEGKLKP
Autofluor counter = compound fluorescence in toxin protease inhibitor counterscreen | compound autofluorescence counterscreen, microsphere flow cytometry; hits give high values | fluorescence intensity (no concentration beside the values) | 360,000 compounds, 3.1% hits | AID 624483; in the data active = fluorescence intensity above about 16000; inconclusive = no clear call, values can overlap the other calls
BoNT F protease = blocks Botulinum neurotoxin F light chain protease. 360,000 compounds, 0.22% hits. Multiplex microsphere protease cleavage assay, flow cytometry. inhibition, % at 10 µM; in the data active = inhibition above about 35%, passing the limit was not always enough; inconclusive = no clear call, values can overlap the other calls; also: plate controls were buffer without enzyme for full effect and enzyme alone for no effect
Anthrax LF inh2 = blocks Bacillus anthracis lethal factor protease; inhibition, % at 10 µM; P15917; 360,000 compounds, 0.12% hits; multiplex microsphere protease cleavage assay, LF; also: plate controls were buffer without enzyme for full effect and enzyme alone for no effect
BoNT A protease = blocks Botulinum neurotoxin A light chain protease | inhibition, % at 10 µM | 360,000 compounds, 0.17% hits | multiplex microsphere protease substrate cleavage, flow cytometry | AID 588499; also: plate controls were buffer without enzyme for full effect and enzyme alone for no effect
* = called active by the depositor; ? = inconclusive; . = no result shown. Rule as the data show it, unless noted: active = inhibition above about 30%; inconclusive = no clear call, values can overlap the other calls; inactive = below that.

SMILES | SARS 3CLpro inh | DUSP3 inh | Autofluor counter | BoNT F protease | Anthrax LF inh2 | BoNT A protease
COc1cccc2ccc(CC(O)(c3ccccc3)c3ccccc3)nc12 | . | . | 3624 | -4 | -5 | 0
COC(=O)CC1=C(C(=O)OC)C2(C(=O)Nc3c(C)cccc32)C(C#N)=C(N)O1 (stereo not drawn) | -1 | -12 | 20727* | 2 | -16 | ?
Cc1cc(C(=O)c2ccc(Cl)cc2)c(NC(=O)CCl)s1 | 6 | 4 | 2498 | -2 | -2 | -1
COc1cc(/C=N/Nc2nn3cnnc3c3ccccc23)ccc1O | -6 | 25 | 21210* | -3 | -3 | ?
COCCn1c(-c2ccc(OC)cc2)nc2oc3cc(OC)ccc3c(=O)c2c1=O | -1 | 37 | 20954* | -5 | -3 | -3
Cc1cccc(NC(=O)COc2ccc3oc4c(c3c2)CCCC4)n1 | -6 | 27 | 23564* | -1 | -4 | -2
Cc1ccccc1NC(=O)c1ccccc1O | -2 | -8 | 22757* | 0 | -1 | 0
CC(C(=O)NCCSCc1cccc(Cl)c1)N(c1ccccc1)S(C)(=O)=O (stereo not drawn) | -3 | . | 3769 | 6 | -12 | 1
O=C(CN1C(=O)C2(OCCCO2)c2ccccc21)NCc1ccccc1 | 8 | 4 | 17108* | -4 | -4 | -3
Cc1cc(C)cc(NC(=O)c2cccn2-c2ncc(C(F)(F)F)cc2Cl)c1 | 5 | 31 | 25062* | -7 | -3 | ?
OC[C@@H]1CN(Cc2ccc(Cl)cc2)C[C@H](n2cnc3c(N4CCCC4)ncnc32)O1 | . | . | 3588 | -1 | 8 | 0
Cc1c(CCC(=O)O)c(=O)n2c([nH]c3ccccc32)c1C#N | 6 | 28 | 20757* | 0 | -3 | 0
O=C(Nc1cc(C(F)(F)F)ccc1-n1cncn1)c1ccc(Br)cc1 | 0 | 13 | 24053* | 0 | -1 | 0
Oc1nc(Nc2ccccc2)sc1/C=C1\C=Nc2ccccc21 | 2 | -22 | 4606 | -6 | 4 | -1
CSc1ccc(C(=S)N2CCN(Cc3ccccc3)CC2)cc1 | 1 | 36 | 19865* | 13 | -17 | 7
CCc1nnc(NC(=O)CSc2nnc(-c3ccccc3O)n2CC)s1 | -1 | 6 | 25104* | -3 | 0 | -4
CCCCOC(=O)CCN1C(=O)/C(=C2\SC(=S)N(CCC(=O)OCCCC)C2=O)SC1=S | 3 | 19 | 2108 | -1 | 15 | 30*
C=CCn1c(C(CCC(C)C)CC(C)(C)O)n[nH]c1=S (stereo not drawn) | 1 | -8 | 24772* | -6 | 0 | -4
COCCNC(=O)CSc1nc2cc(OC)c(OC)cc2c(=O)n1Cc1ccc(OC)cc1 | 0 | -9 | 22751* | 0 | -1 | ?
CC(=O)Nc1ccc(Nc2ncnc3c2cnn3-c2cccc(C)c2)cc1 | 6 | 4 | 19017* | 11 | -18 | 7
O=C(NCc1ccc(F)cc1)c1cccc2c1C(=O)c1ccc(N3CCOCC3)cc1S2(=O)=O | . | . | 2751 | 2 | 4 | 3
COc1cccc(-n2c(SCC(=O)Nc3nc4ccccc4s3)nc3ccccc3c2=O)c1 | 2 | 7 | . | . | . | .
C/C(=N\NC(=O)CNc1ccccc1)c1ccccc1 | 2 | 16 | 4500 | -4 | 0 | 0
O=C(Nc1ccccc1Cl)N1CCn2c(nc3ccccc32)C1 | -2 | 0 | 4136 | 5 | -8 | -1
CNc1nc(NC)c2cn[nH]c2n1 | . | . | 3902 | -3 | 5 | 0
SMILES | SARS 3CLpro inh | DUSP3 inh | Autofluor counter | BoNT F protease | Anthrax LF inh2 | BoNT A protease
CC(=O)Oc1cccc(N2C(=O)c3ccc(C(=O)O)cc3C2=O)c1 | -1 | -2 | 9367 | 4 | -11 | 0
O=C(NC1CCN(S(=O)(=O)c2cccc(Cl)c2)CC1)C1CCCCC1 | 2 | -12 | 5307 | 2 | -3 | 1
O=S(=O)(NCCc1ccncc1)c1ccc(F)cc1 | -1 | -12 | 3248 | -11 | -4 | 4
CCOC(=O)c1c(Nc2ccccc2)sc(/C=C2\C=Nc3ccccc32)c1O | 0 | 26 | 17134* | 11 | -3 | 8
CC1C/C(=N/NC(=O)c2cccc(F)c2)c2ccc(O)cc2C1 (stereo not drawn) | 2 | -1 | 20922* | -2 | 0 | 0
Cc1ccc(N2C(=O)C3ON(c4ccccc4)C(c4ccncc4)C3C2=O)cc1 (stereo not drawn) | -2 | 37 | 20770* | 0 | 0 | 0

Screening results: PubChem, several laboratories
